± gives the standard deviation.

This assay has as its system MILI (PIWIL2) piRISC loaded with piRNA #1 (26 nt). The assay can be described thus: pre-steady-state target cleavage rate (min^-1); guide: piRNA #1 5'p-UGAGGUAGUAGGUUGUAUAGUAUCCA; MIWI and MILI are mouse PIWI proteins and EfPiwi is from a freshwater sponge; tags in brackets are library labels; higher = faster piRNA-guided slicing of the target. To be noted: auxiliary factor: 500 nM mouse GTSF1. As to the method: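 Cleave-'n-Seq: a library of target RNAs (target site embedded in constant flanks, ACAGCATTCCGCGTTAGTGATATCCG... 5' flank; DNA-blocked outside the site) at 0.1 nM was incubated with 1 nM active mouse MILI or MIWI piRISC (synthetic 5'-monophosphorylated piRNA guide) with or without 500 nM mouse GTSF1 at 33 °C for 1 min to 16 h. Uncleaved targets were sequenced and normalised to non-target controls, and the pooled three trials were fitted to a burst-and-steady-state model to give the pre-steady-state cleavage rate (min^-1; k3 is constrained to at most 1e-4). Sequence is the target site only; target names encode pairing extent (gX:gY) and contiguous / 1-mismatch / 2-mismatch / bulge geometry. Fits with R² ≤ 0 are excluded.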
For GGAGACCUAUGAUUACAACCUACUACACUCA, the “pre-steady-state target cleavage rate” value is 0.00616 ± 0.0025.

For GGAGUGGAUACUUACAACCUACUACCUCA, the “pre-steady-state target cleavage rate” value turned out to be 0.141 ± 0.012.

With GGAGAGGAUACUAUACAAUCUACUACCUCA, the “pre-steady-state target cleavage rate” value is 0.129 ± 0.0097.

In the case of GGAGACCUAUCUAUACAUCCUACUACCUCA, the “pre-steady-state target cleavage rate” value amounted to 0.182 ± 0.018.

In the case of GGAGAGGAUACUAUACUACCAACUACCUCA, the “pre-steady-state target cleavage rate” value was 0.00796 ± 0.0017.

In the case of GGAGAGGAUAGUAUACAACCUACUACCUCA, the “pre-steady-state target cleavage rate” value came out at 0.0476 ± 0.01.

Take GGAGACCUAUCUUUACAACCUACUUCCUCA: the “pre-steady-state target cleavage rate” value came to 0.0374 ± 0.0094.

GGAGACCUAUGAAUACAACCUACUCCCUCA: the “pre-steady-state target cleavage rate” value is 0.00391 ± 0.0022.

With GGAGACCUAUGAAUACAACCUACCUACCUCA, the “pre-steady-state target cleavage rate” value came to 0.0088 ± 0.0035.

Turning to GGAGACCUAACUAAACAACCUACUACGUCA, the “pre-steady-state target cleavage rate” value amounted to 0.0404 ± 0.019.

Turning to GGAGACCUUACUGUACAACCUACUACCUCA, the “pre-steady-state target cleavage rate” value is 0.163 ± 0.029.

Turning to GGAGACCUAACUGUACAACCUACUACCUCA, the “pre-steady-state target cleavage rate” value is 0.0814 ± 0.024.

For GGAGAGCAUACUAUUCAACCUACUACCUCA, the “pre-steady-state target cleavage rate” value is 0.217 ± 0.017.

Consider GGAGUGGAUACUAUACUAGCUACUACCUCA, for which the “pre-steady-state target cleavage rate” value was 0.158 ± 0.011.

As for GGAGACCUUACUAUAGAACCUACUACCUCA, the “pre-steady-state target cleavage rate” value is 0.125 ± 0.015.

GGAGACCUAUCUAAACAACCUAGUACCUCA: the “pre-steady-state target cleavage rate” value is 0.0109 ± 0.0036.

On to GGAGAGGAUACUAUACAACCACUACCUCA, for which the “pre-steady-state target cleavage rate” value was found to be 0.00782 ± 0.0025.

Consider GGAGACCUAUGUAUUGAACCUACUACCUCA, for which the “pre-steady-state target cleavage rate” value came out at 0.00285 ± 0.0015.

For the sequence GGAGACCUAACUAUACAACCUACUACCCUCA, the “pre-steady-state target cleavage rate” value was found to be 0.185 ± 0.034.

As to GGAGACCUAUGUAUACAAGCUUCUACCUCA, the “pre-steady-state target cleavage rate” value came to 0.0107 ± 0.0027.

Consider GGAGACCUAUCUAUACAACCUACUUACCUCA, for which the “pre-steady-state target cleavage rate” value turned out to be 0.121 ± 0.015.

Regarding GGAGACCUAUCUAUACAUCCAACUACCUCA, the “pre-steady-state target cleavage rate” value was 0.00941 ± 0.0034.

In the case of GGAGAGGAUACUAGUACAACCUACUACCUCA, the “pre-steady-state target cleavage rate” value worked out at 0.079 ± 0.011.

GGAGUCGAUAGUAUACAACCUACUACCUCA: the “pre-steady-state target cleavage rate” value was 0.154 ± 0.011.

As for GGAGAGGAUACUUUACAACCUACUACCUCA, the “pre-steady-state target cleavage rate” value was determined as 0.172 ± 0.011.

With GGAGACCUAACUAUACAACCUAGUACCUCA, the “pre-steady-state target cleavage rate” value stood at 0.016 ± 0.0088.

For the sequence GGAGAGGAUACUAUACAAGCAACUACCUCA, the “pre-steady-state target cleavage rate” value was 0.00819 ± 0.0023.

For the sequence GGAGUGGAUACAAUACUACCUACUACCUCA, the “pre-steady-state target cleavage rate” value is 0.16 ± 0.013.

On to GGAGACCUAAGUUUACAACCUACUACCUCA, for which the “pre-steady-state target cleavage rate” value amounted to 0.0168 ± 0.0041.

For the sequence GGAGUGGAUUGUAUACAACCUACUACCUCA, the “pre-steady-state target cleavage rate” value came to 0.151 ± 0.0098.

In the case of GGAGACCUAUGAAUACUACCUACUUCCUCA, the “pre-steady-state target cleavage rate” value is 0.0037 ± 0.0024.

GGAGACCUAACUAUACAACCUACUUCCUCA: the “pre-steady-state target cleavage rate” value turned out to be 0.0606 ± 0.02.

As to GGAGACCUAUCUAUACAACCUACGACCUCA, the “pre-steady-state target cleavage rate” value was 0.0973 ± 0.013.

GGAGACCUAUCUAUAUCAACCUACUACCUCA: the “pre-steady-state target cleavage rate” value was 0.00847 ± 0.0035.

Take GGAGACCUUACUUUACAACCUACUACGUCA: the “pre-steady-state target cleavage rate” value came to 0.0613 ± 0.011.

Turning to GGAGAGGAAACAAUACAACCUACUACCUCA, the “pre-steady-state target cleavage rate” value was determined as 0.186 ± 0.018.

In the case of GGAGACCUAAUAUACAACCUACUACCUCA, the “pre-steady-state target cleavage rate” value is 0.0727 ± 0.014.

GGAGUGGAUACUAUACAACCUACUACACUCA: the “pre-steady-state target cleavage rate” value was determined as 0.128 ± 0.018.

As for GGAGACGAUACUAUACAACCUACUCACCUCA, the “pre-steady-state target cleavage rate” value is 0.122 ± 0.019.

Take GGAGACGUUACUAUACAACCUACUACCUGA: the “pre-steady-state target cleavage rate” value was 0.102 ± 0.016.

For the origin of these results see the supplement of paper PMC10338343.
